Experiment [1] is described as follows: yeast TOR pathway RPL19A-GFP modulators, primary screen, cell-based, S. cerevisiae, multiplex flow cytometry (AID 1862; in the data active means percent of DMSO control GFP below about 86%;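 further: lower values mimic rapamycin by blocking the RPL19A rise seen in DMSO cells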). The note with it: S. cerevisiae RPL19A-GFP strain, flow cytometry fluorescence, 3 h; at 10 µM; stronger effect = lower value. (In flow cytometry, cells or beads pass a laser one at a time.)
The nature of experiment [2]: modulators of MEP2-GFP levels in yeast, primary screen, S. cerevisiae, multiplex flow cytometry (AID 1867;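 active means GFP response, as percent of the DMSO control, above the screen-wide mean plus 3 SD, about 139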;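 further: median GFP channel fluorescence of barcode-gated MEP2-GFP cells measured by flow cytometry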). The note with it: S. cerevisiae MEP2-GFP strain, 3 h, at 10 µM, stronger effect = higher value.
Experiment [3] can be described thus: modulators of CIT2-GFP expression in yeast, primary screen, S. cerevisiae, GFP fusion, multiplex flow cytometry (AID 1870;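 active means percent response above a set limit, the screen-wide mean plus 3 SD, cut at about 130% in these data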;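 further: barcoded CIT2-GFP strain pooled with four other GFP strains with rapamycin as positive control; median GFP fluorescence per well over plate mean of DMSO wells so 100% = DMSO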). The note with it: 3 h, at 10 µM, stronger effect = higher value.
The nature of experiment [4]: modulators of LAP4-GFP expression in yeast, primary screen, S. cerevisiae, multiplex flow cytometry (AID 1873;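 active means GFP signal, as percent of the solvent control, above the screen mean plus 3 SD, about 149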). The conditions noted are these: 3 h, at 10 µM, stronger effect = higher value.
Experiment [5] can be described thus: modulators of AGP1-GFP expression in yeast TOR pathway, primary screen, cell-based, multiplex flow cytometry, S. cerevisiae (AID 1887;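 active means GFP signal above the screen-wide mean plus 3 SD, that is over about 124.5% of the solvent control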;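 further: AGP1-GFP fusion strain of S. cerevisiae within a five-strain barcoded multiplex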). The note with it: 3 h, at 10 µM, stronger effect = higher value.
Experiment [6] can be described thus: inhibitors of CD8+ T cell-vesicle binding, pilot screen, LFA-1/ICAM-1 modulator project, MLPCN validation set, flow cytometry (AID 2523;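 active means response below a set limit, under 55% cells CD8-positive and vesicle-bound, and CD8 cells' 90th-percentile brightness under 279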;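 on vesicle binding response: mean PE anti-B7-1 fluorescence of CD8+ cells relative to row control; 100% = QL9-loaded vesicles with DMSO vehicle in the same plate row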). The conditions noted are these: 2C mouse CD8+ T cells, at 7 µM, stronger effect = lower value; double positive events: measured here: CD8+/vesicle+ event percentage.
Experiment [7] deals with Integrin beta-1 (Homo sapiens) + Integrin alpha-4 (Homo sapiens) (UniProt P13612+P05556). The experiment can be described thus: inhibition of HUTS-21 binding to VLA-4, pilot screen, VLA-4 allosteric modulator project, U937 cells, HUTS-21 mAb, flow cytometry, validation set (AID 2674;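 active means inhibition above 50%, about 3 SD of the validation set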;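 further: antibody binding induced by the VLA-4 ligand LDV present at three times its Kd; 0% = LDV ligand with antibody and no compound and 100% = antibody without LDV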). The note with it: HUTS-21 LIBS mAb binding, at 6.7 µM, stronger effect = higher value.
The nature of experiment [8]: superoxide lowering in aged yeast cells, pilot screen, validation compound set (AID 2706;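 active means superoxide response below 65% of plate, a cut near 3 SD across the whole screen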;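 further: yeast exposed to compound for one week at 30 degrees C before staining; 100% = mean of all compound wells on the same plate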). The conditions noted are these: S. cerevisiae aging, superoxide DHE fluorescence; at 10 µM; stronger effect = lower value.
Experiment [9] addresses Beta-adrenergic receptor kinase 1 (Homo sapiens) (UniProt P25098). As to the kind of experiment: GRK2 binders displacing RNA aptamer, biochemical, validation, human GRK2, bead flow cytometry (AID 488806;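 active means aptamer binding inhibition above 30%, about 3 SD of noise from non-fluorescent compounds; inactive means inhibition at or below 30%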). The note with it: bead-bound GRK2, FAM-aptamer displacement, at 10 µM, stronger effect = higher value.
Experiment [10] has as its target Beta-2 adrenergic receptor (Homo sapiens) (UniProt P07550). As to the kind of experiment: beta2AR agonists driving receptor internalization, pilot screen, cell-based, FAP fluorogen, flow cytometry, validation set (AID 504459;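 active means percent response above 42, roughly 3 SD of non-fluorescent test compounds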;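 further: agonist-driven loss of surface beta2AR via internalization measured by FAP dye flow cytometry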). The note with it: Am2.2-beta2AR cells, FAP surface receptor flow cytometry; at 10 µM; stronger effect = higher value.
Experiment [11] addresses AP-2 complex subunit beta (Homo sapiens) (UniProt P63010). The experiment can be described thus: inhibitors of arrestin peptide binding to AP2, pilot screen, biochemical, validation set, GST-AP2 beads, flow cytometry (AID 504541;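 active means inhibition above 54%, about 3 SD of non-fluorescent compounds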;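 further: AP2 carries R879A mutation and is captured from E. coli lysate; bead-bound FITC arrestin peptide fluorescence measuring arrestin peptide binding to AP2; 0% = DMSO wells and 100% = excess unlabeled arrestin peptide control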). The note with it: FITC arrestin peptide, at 10 µM, stronger effect = higher value.
Experiment [12] can be described thus: yeast V-ATPase proton transport modulators, S. cerevisiae, pHLuorin, HTS validation (AID 504600; in the data active means response above about 15%;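 further: plate controls were DMSO for no effect and reference compound for full effect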). The note with it: S. cerevisiae pHLuorin cytosolic pH, at 10 µM, stronger effect = higher value.
Experiment [13] concerns anti-desmoglein-3 scFv antibody binding to human DSG3. As to the kind of experiment: inhibitors of anti-DSG3 scFv binding to DSG3, pilot screen, biochemical, validation compound set, bead-based, flow cytometry (AID 588368;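 active means binding below the plate cutoff, the plate median minus 3 SD, with a reading above zero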;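 further: signal is the median channel fluorescence of bead-bound GFP antibody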). The conditions noted are these: Protein G beads, DSG3-Fc, scFv-GFP binding, at 10 µM, stronger effect = lower value.
Experiment [14] relates to Botulinum neurotoxin type F light chain protease (Clostridium botulinum). As to the kind of experiment: Botulinum neurotoxin type F light chain protease inhibition, multiplex microsphere flow cytometry, validation set (AID 588459). The conditions noted are these: multiplex microsphere protease substrate cleavage assay, at 10 µM, stronger effect = higher value.
Experiment [15] deals with Botulinum neurotoxin type A (Clostridium botulinum) (UniProt P0DPI0). The experiment can be described thus: BoNT/A light chain protease inhibitors, biochemical, multiplex microsphere flow cytometry, validation set (AID 588460). The conditions noted are these: at 10 µM, stronger effect = higher value.
The target of experiment [16] is Lethal factor (Bacillus anthracis) (UniProt P15917). As to the kind of experiment: Lethal factor protease inhibitors, Bacillus anthracis, multiplex microsphere cleavage assay, validation set (AID 588461). The note with it: flow cytometry, at 10 µM, stronger effect = higher value.
A short description of experiment [17]: inhibitors of fungal efflux pumps CDR1, CDR2, MDR1, pilot screen, validation compound set, multiplex, phenotypic (AID 588506;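 active means efflux inhibition above 0.42, the validation set average plus 4 SD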;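 further: Nile Red retained in cells so higher fluorescence means more efflux inhibition; 0 = negative control wells and 1 = enniatin B 25 µM full block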). The note with it: S. cerevisiae pump-expressing triplex, Nile Red efflux flow cytometry; at 10 µM; stronger effect = higher value.
Experiment [18] addresses ATP-binding cassette sub-family B member 6 (Homo sapiens) (UniProt Q9NP58). As to the kind of experiment: ABCB6 transporter inhibitors, pilot screen, K562-ABCB6 cells, flow cytometry, validation set (AID 588550;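 active means inhibition above the screen-wide mean plus 3 SD, about 51%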;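 further: 0% = DMSO wells and 100% = benzethonium chloride 70 µM positive control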). The note with it: K562-ABCB6 porphyrin accumulation, 1 h, at 10 µM, stronger effect = higher value.
Experiment [19] can be described thus: promoters of myeloid differentiation in arrested cells, primary screen, cell-based, GFP/MAC1 double positive, flow cytometry, validation set (AID 588685;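 active means differentiation response of at least 50%, scaled between solvent and reference control, from cells with both markers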;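 further: compound exposure lasts four days before antibody staining and flow analysis; 0% = DMSO wells and 100% = 5 µM fulvestrant positive control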). The conditions noted are these: ER-HoxA9 marrow cells, stronger effect = higher value.

Inconclusive results are not listed. Active and inactive are the calls of the source. Unless noted, how the calls were made is not given here.

Lethal factor (Bacillus anthracis), sequence (P15917 whole entry, looked up): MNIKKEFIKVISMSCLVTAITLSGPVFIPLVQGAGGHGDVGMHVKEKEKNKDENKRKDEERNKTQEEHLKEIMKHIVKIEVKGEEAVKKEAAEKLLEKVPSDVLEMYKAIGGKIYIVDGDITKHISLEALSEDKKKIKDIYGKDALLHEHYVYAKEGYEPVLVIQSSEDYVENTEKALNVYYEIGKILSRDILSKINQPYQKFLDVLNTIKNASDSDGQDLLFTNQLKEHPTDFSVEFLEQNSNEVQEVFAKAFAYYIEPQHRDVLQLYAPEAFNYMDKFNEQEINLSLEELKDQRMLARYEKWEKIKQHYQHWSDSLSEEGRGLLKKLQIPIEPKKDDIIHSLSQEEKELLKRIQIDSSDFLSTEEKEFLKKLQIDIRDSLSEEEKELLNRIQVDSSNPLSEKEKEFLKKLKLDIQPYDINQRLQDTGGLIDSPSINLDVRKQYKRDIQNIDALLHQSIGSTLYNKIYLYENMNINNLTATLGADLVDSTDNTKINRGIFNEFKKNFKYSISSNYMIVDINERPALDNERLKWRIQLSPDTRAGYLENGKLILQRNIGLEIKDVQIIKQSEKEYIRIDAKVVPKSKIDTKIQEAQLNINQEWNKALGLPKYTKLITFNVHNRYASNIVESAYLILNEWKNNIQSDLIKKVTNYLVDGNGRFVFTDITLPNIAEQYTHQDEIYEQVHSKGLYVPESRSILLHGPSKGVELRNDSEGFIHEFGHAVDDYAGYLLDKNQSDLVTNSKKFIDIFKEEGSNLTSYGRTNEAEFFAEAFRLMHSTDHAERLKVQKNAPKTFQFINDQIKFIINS
Integrin beta-1 (Homo sapiens) + Integrin alpha-4 (Homo sapiens), sequence (P05556 whole entry, looked up): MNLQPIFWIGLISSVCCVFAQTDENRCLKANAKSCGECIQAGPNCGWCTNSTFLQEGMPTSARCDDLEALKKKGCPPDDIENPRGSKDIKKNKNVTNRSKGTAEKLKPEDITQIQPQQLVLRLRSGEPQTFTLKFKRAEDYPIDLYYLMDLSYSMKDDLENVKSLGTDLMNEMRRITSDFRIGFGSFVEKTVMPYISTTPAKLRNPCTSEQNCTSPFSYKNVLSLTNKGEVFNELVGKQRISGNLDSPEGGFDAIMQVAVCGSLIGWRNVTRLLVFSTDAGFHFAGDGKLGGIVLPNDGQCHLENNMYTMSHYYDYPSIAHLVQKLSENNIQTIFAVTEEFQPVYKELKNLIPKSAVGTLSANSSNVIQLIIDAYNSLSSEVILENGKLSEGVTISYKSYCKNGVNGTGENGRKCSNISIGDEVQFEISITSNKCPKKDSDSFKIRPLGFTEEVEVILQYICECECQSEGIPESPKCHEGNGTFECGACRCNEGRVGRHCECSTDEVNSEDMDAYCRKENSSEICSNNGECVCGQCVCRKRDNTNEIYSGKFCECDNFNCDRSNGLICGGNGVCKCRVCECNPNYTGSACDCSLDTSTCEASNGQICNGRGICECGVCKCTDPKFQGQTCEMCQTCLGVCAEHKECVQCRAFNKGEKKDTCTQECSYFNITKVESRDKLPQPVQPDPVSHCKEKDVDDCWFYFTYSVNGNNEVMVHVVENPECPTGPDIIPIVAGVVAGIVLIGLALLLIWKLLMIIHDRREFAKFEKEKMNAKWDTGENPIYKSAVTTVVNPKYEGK
Integrin beta-1 (Homo sapiens) + Integrin alpha-4 (Homo sapiens), sequence (P13612 whole entry, looked up): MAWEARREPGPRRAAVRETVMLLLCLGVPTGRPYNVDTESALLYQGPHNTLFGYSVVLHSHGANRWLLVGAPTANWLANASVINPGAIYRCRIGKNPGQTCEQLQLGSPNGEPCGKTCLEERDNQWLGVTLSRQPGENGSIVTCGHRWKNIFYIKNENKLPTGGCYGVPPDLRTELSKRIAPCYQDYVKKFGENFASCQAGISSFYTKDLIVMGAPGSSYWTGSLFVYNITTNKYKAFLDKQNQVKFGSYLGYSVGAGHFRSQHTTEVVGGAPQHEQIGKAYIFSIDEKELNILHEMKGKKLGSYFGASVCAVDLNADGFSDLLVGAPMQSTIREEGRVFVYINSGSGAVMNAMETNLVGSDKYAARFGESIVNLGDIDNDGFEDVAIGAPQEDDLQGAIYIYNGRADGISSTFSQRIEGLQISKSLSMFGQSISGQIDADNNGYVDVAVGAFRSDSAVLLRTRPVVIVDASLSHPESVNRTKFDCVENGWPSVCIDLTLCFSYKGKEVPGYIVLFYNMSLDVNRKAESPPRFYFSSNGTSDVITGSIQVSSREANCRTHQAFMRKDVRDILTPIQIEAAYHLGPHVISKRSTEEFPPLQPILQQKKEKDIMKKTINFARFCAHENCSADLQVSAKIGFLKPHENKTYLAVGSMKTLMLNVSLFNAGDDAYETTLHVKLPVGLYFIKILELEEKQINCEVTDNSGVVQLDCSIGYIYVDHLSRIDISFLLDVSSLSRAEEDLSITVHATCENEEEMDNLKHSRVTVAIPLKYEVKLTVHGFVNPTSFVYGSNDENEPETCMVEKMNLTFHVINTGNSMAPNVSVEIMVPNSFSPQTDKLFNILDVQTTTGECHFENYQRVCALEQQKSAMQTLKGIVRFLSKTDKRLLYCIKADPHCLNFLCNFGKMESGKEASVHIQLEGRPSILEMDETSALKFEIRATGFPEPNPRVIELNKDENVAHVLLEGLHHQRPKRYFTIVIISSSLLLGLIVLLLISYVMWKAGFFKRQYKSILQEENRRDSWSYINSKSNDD
Beta-2 adrenergic receptor (Homo sapiens), sequence (P07550 whole entry, looked up): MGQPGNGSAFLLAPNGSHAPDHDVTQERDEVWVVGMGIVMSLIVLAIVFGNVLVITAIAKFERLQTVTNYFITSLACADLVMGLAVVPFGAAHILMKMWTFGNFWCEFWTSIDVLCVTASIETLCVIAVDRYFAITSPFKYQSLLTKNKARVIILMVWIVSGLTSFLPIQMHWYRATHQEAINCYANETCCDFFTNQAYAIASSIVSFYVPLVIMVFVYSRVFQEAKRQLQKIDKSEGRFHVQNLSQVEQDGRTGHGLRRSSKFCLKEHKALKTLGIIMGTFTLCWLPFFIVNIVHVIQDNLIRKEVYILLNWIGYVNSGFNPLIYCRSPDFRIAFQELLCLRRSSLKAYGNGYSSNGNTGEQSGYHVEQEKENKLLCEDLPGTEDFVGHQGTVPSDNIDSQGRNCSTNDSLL
ATP-binding cassette sub-family B member 6 (Homo sapiens), sequence (Q9NP58 whole entry, looked up): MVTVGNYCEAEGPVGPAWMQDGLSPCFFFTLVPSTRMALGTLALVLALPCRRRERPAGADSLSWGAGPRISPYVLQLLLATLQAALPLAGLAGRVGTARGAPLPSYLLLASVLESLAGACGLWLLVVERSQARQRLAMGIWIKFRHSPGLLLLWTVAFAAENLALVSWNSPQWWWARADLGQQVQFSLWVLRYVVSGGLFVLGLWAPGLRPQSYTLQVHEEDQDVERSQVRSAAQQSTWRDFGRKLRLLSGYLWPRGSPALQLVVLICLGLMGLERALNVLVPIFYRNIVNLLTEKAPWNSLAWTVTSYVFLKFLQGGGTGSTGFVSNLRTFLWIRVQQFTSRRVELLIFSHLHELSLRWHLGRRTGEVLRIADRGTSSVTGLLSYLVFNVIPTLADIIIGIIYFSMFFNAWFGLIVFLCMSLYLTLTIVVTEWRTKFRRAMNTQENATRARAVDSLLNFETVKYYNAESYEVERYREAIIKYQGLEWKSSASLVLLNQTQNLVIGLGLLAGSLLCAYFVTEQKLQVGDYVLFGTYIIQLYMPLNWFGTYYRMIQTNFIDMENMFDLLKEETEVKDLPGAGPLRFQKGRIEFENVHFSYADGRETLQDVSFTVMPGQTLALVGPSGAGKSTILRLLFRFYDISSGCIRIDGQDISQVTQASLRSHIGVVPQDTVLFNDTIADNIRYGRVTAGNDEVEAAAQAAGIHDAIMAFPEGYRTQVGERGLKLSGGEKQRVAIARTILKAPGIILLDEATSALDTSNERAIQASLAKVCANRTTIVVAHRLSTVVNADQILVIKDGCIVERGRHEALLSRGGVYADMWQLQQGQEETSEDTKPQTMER
Beta-adrenergic receptor kinase 1 (Homo sapiens), sequence (P25098 whole entry, looked up): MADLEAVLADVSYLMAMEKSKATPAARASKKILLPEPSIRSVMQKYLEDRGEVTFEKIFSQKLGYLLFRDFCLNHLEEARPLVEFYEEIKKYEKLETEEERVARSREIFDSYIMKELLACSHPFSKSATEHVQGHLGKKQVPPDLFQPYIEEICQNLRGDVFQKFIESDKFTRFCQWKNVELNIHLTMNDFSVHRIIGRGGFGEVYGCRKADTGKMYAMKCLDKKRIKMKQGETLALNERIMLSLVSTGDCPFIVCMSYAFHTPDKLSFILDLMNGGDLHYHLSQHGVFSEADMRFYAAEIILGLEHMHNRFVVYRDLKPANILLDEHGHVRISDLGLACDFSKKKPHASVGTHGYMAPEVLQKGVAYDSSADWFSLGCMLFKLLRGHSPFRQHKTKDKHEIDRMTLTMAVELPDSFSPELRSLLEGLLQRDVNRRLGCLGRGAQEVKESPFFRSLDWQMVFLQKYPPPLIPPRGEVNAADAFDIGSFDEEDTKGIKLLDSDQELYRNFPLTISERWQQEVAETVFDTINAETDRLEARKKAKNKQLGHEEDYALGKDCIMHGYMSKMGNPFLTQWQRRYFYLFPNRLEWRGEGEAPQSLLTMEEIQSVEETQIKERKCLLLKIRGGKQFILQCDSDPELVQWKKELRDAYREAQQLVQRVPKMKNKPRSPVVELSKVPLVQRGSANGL

Turning to `O=c1cccc2n1C[C@H]1C[C@@H]2CN2CCCC[C@@H]12`, the percent of DMSO control GFP in [1] was 97.6% (inactive). Further, the GFP response vs DMSO was 111% (inactive) in [2] and 118% (inactive) in [4]. Besides, the percent response of DMSO control in experiment [3] is 94.8% (inactive). In [5], the GFP response, % of DMSO is 98.1% (inactive). This compound also had a double positive events in [6] of 61.7%. The vesicle binding response in experiment [6] is 124% (inactive). Moreover, the inhibition in experiment [7] is -9.98% (inactive); in experiment [11] it was -2.4% (inactive); in [14], -0.6% (inactive); in experiment [15] it was -0.2% (inactive); in experiment [16] it was -7.3% (inactive); in experiment [18], 4% (inactive). The superoxide response (% of plate) in experiment [8] was 100% (inactive). Moreover, the aptamer binding inhibition in experiment [9] was -2% (inactive). For the same compound, the response in experiment [10] is 2.05% (inactive); in experiment [12], -3.47% (inactive). Besides, the binding (% of control) in experiment [13] was 101% (inactive). Further, the efflux inhibition (fraction of control) in experiment [17] was -0.03 (inactive). Further, in [19], the differentiation response was -24.8% (inactive).

As for `Cn1c(O)c(C=NCCc2c[nH]c3ccccc23)c(=O)n(C)c1=O`, the percent of DMSO control GFP in experiment [1] is 100% (inactive). The GFP response vs DMSO in [2] was 111% (inactive); in [4] it was 120% (inactive). Further, in experiment [3], the percent response of DMSO control is 97.7% (inactive). The GFP response, % of DMSO in experiment [5] was 110% (inactive). In experiment [6], this compound displayed a double positive events of 76.2%. Moreover, in experiment [6], the vesicle binding response was 17400% (inactive). Moreover, the inhibition in [7] is 5.03% (inactive); in [11], -3.21% (inactive); in experiment [14] it was -1.3% (inactive); in experiment [15], 1.4% (inactive); in experiment [16], -1.6% (inactive); in experiment [18] it was 6% (inactive). Besides, the superoxide response (% of plate) in [8] was 106% (inactive). In addition, in experiment [9], the aptamer binding inhibition is 5% (inactive). The response was -8.95% (inactive) in [10] and 3.13% (inactive) in [12]. In experiment [13], the binding (% of control) is 96.8% (inactive). In experiment [17], the efflux inhibition (fraction of control) is -0.06 (inactive). The differentiation response in experiment [19] was -23.2% (inactive).

Take `Cc1ccsc1C(=O)C1CCCN(Cc2cc3ccccc3o2)C1` (stereo not given): the percent of DMSO control GFP in experiment [1] is 102% (inactive). For the same compound, the GFP response vs DMSO in [2] was 98.3% (inactive); in experiment [4], 85.5% (inactive). In addition, the percent response of DMSO control in experiment [3] is 114% (inactive). In addition, the GFP response, % of DMSO in [5] is 102% (inactive). The double positive events in experiment [6] is 59.8%. Besides, the vesicle binding response in experiment [6] is 51.3% (inactive). For the same compound, the inhibition is 8.88% (inactive) in experiment [7]; 5.6% (inactive) in [11]; 2.8% (inactive) in [14]; -0.7% (inactive) in [15]; -1% (inactive) in [16]; -3% (inactive) in experiment [18]. Moreover, the superoxide response (% of plate) in experiment [8] was 97.5% (inactive). In addition, the aptamer binding inhibition in [9] is 1% (inactive). Further, the response was -13% (inactive) in experiment [10] and -0.26% (inactive) in experiment [12]. Further, the binding (% of control) in [13] was 96.9% (inactive). Further, the efflux inhibition (fraction of control) in experiment [17] is -0.2 (inactive). Further, in [19], the differentiation response is -4.64% (inactive).

In the case of `Clc1ccc(C2NCCc3[nH]cnc32)cc1` (stereo not given), the percent of DMSO control GFP in [1] was 104% (inactive). Moreover, the GFP response vs DMSO in experiment [2] is 98.3% (inactive); in experiment [4] it was 92% (inactive). For the same compound, in [3], the percent response of DMSO control is 101% (inactive). In [5], the GFP response, % of DMSO was 104% (inactive). Further, in experiment [6], the double positive events stood at 60.8%. The vesicle binding response in experiment [6] was 244% (inactive). Moreover, the inhibition was -1.49% (inactive) in experiment [7]; -2.42% (inactive) in experiment [11]; 1.1% (inactive) in experiment [14]; 0.7% (inactive) in experiment [15]; -5.5% (inactive) in experiment [16]; 1% (inactive) in experiment [18]. Also, in [8], the superoxide response (% of plate) was 94.4% (inactive). Further, the aptamer binding inhibition in [9] is -1% (inactive). For the same compound, the response is -11.3% (inactive) in experiment [10] and 0.96% (inactive) in experiment [12]. For the same compound, the binding (% of control) in [13] is 100% (inactive). In experiment [17], the efflux inhibition (fraction of control) was -0.1 (inactive). In addition, the differentiation response in experiment [19] is -5.62% (inactive).

By inhibition is commonly meant the drop in the measured response relative to a control, in per cent.

For the origin of these results see PubChem BioAssay.
